Reference: PubChem BioAssay (EPA / NIEHS)
Results filed as inconclusive are left out. Active and inactive are the calls of the source. The calls were made as follows, unless noted: active = hit-call score of the fitted dose curve at least 0.9, where 1 is the maximum; inactive = score below 0.9.

How the values were obtained:
[1] = read-out: Monokine induced gamma interferon (MIG), CXCL9 (gene 4283); experiment: BSK_3C_MIG: BioMAP Diversity Plus: 3C Assay for Monokine induced gamma interferon (MIG) Biomarker Activity (AID 2283021); conditions: primary human endothelial cells (HUVEC); actives raise or lower the signal;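 as to AC50: MIG protein level measured by immunoassay in the treated endothelial cultures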
Outline: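 ELISA measurement of MIG in human umbilical vein endothelial cells 24 h after treatment. Cytotoxicity tracked by SRB staining in parallel cultures; gain or loss of signal fitted relative to DMSO.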

[2] = BSK_3C_SRB: Viability Assessment in the BioMAP Diversity Plus: 3C Assay (AID 2283023); conditions: primary human endothelial cells (HUVEC);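 also: fitted both ways against DMSO so a hit may be signal rise or drop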
Outline: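 Absorbance at 560 nm of sulforhodamine B-stained (0.1%) total protein served as a cytotoxicity readout in human umbilical vein endothelial cells, 24 h after chemical treatment. Signal was fitted bidirectionally relative to DMSO.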

[3] = read-out: Matrix Metallopeptidase 1 (MMP1), MMP1 (gene 4312); experiment: BSK_BE3C_MMP1: BioMAP Diversity Plus: BE3C Assay for Matrix Metallopeptidase 1 (MMP1) Biomarker Activity (AID 2283024); conditions: primary human bronchial epithelial cells; actives raise or lower the signal
Outline: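 ELISA measurement of MMP-1 after 24 h compound exposure of primary human bronchial epithelial cells. Changes in either direction fitted relative to DMSO; parallel SRB staining checked overt cytotoxicity.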

[4] = BSK_3C_Vis: BioMAP Diversity Plus: 3C Assay for Morphology Visualization (AID 2283025); conditions: primary human endothelial cells (HUVEC);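 also: fitted both ways so gain or loss versus DMSO counts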;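 as to AC50: light microscopy image of cell morphology used as background control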
Outline: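 Light-microscopy visualization of HUVEC cultures at 24 h post-treatment, with DMSO as baseline for bidirectional fitting.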

[5] = read-out: Pselectin, SELP (gene 6403); experiment: BSK_4H_Pselectin: BioMAP Diversity Plus: 4H Assay for Pselectin Biomarker Activity (AID 2283026); conditions: primary human endothelial cells (HUVEC); actives raise or lower the signal
Outline: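 ELISA of surface P-selectin on HUVEC, 24 h after dosing, with parallel SRB staining (0.1% after 10% TCA fixation, 560 nm) for overt cytotoxicity. Activity fitted in both directions relative to DMSO.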

[6] = BSK_4H_SRB: Viability Assessment in the BioMAP Diversity Plus: 4H Assay (AID 2283027); conditions: primary human endothelial cells (HUVEC);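 also: cells exposed to compound for 24 h before staining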;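 as to AC50: curves fitted both ways versus DMSO so AC50 may be loss or gain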
Outline: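 Cytotoxicity readout: sulforhodamine B (0.1%) staining of total protein after 10% TCA fixation, measured at 560 nm in human umbilical vein endothelium at 24 h. DMSO set the baseline; fitting was bidirectional.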

[7] = BSK_BE3C_SRB: Viability Assessment in the BioMAP Diversity Plus: BE3C Assay (AID 2283028); conditions: primary human bronchial epithelial cells;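 as to AC50: fitted both ways so AC50 may mark signal gain or loss versus DMSO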
Outline: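 Cells (human bronchial epithelial, primary) are treated with chemicals, and after 24 h the parallel cultures are fixed in 10% TCA. These are then stained with 0.1% SRB and read at 560 nm. Gain or loss of signal is fitted relative to DMSO.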

[8] = read-out: Thrombomodulin, THBD (gene 7056); experiment: BSK_3C_Thrombomodulin: BioMAP Diversity Plus: 3C Assay for Thrombomodulin Biomarker Activity (AID 2283029); conditions: primary human endothelial cells (HUVEC); actives raise or lower the signal
Outline: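 ELISA measurement of thrombomodulin on HUVEC surface 24 h after chemical dosing; activity fitted in both directions relative to DMSO vehicle.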

[9] = read-out: Urokinase-type plasminogen activator receptor (uPAR), PLAUR (gene 5329); experiment: BSK_4H_uPAR: BioMAP Diversity Plus: 4H Assay for Urokinase-type plasminogen activator receptor (uPAR) Biomarker Activity (AID 2283030); conditions: primary human endothelial cells (HUVEC); actives raise or lower the signal
Outline: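 Cell-surface uPAR ELISA signal, measured 24 h after dosing human umbilical vein endothelial cells, was analyzed with bidirectional fitting relative to DMSO. Parallel SRB staining of total protein tracked overt cytotoxicity.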

[10] = read-out: Vascular endothelial growth factor receptor 2 (Homo sapiens) (UniProt P35968); experiment: BSK_4H_VEGFRII: BioMAP Diversity Plus: 4H Assay for Vascular endothelial growth factor receptor 2 (VEGFR2) Biomarker Activity (AID 2283031); conditions: primary human endothelial cells (HUVEC); actives raise or lower the signal
Outline: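 ELISA read-out of VEGFRII in primary human umbilical vein endothelium, taken 24 h after chemical treatment. Responses are expressed relative to DMSO, with bidirectional fitting.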

[11] = read-out: Human Leukocyte Antigen - DR isotype (HLADR), HLA-DRA (gene 3122); experiment: BSK_BE3C_HLADR: BioMAP Diversity Plus: BE3C Assay for Human Leukocyte Antigen - DR isotype (HLADR) Biomarker Activity (AID 2283032); conditions: primary human bronchial epithelial cells; actives raise or lower the signal
Outline: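 Cell-surface HLA-DR ELISA readout at 24 h after dosing in the BE3C primary human lung bronchial epithelial system; gain or loss of signal against DMSO, with parallel sulforhodamine B staining of total protein for overt cytotoxicity.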

[12] = read-out: Vascular cell adhesion molecule 1 (VCAM1), VCAM1 (gene 7412); experiment: BSK_4H_VCAM1: BioMAP Diversity Plus: 4H Assay for Vascular cell adhesion molecule 1 (VCAM1) Biomarker Activity (AID 2283033); conditions: primary human endothelial cells (HUVEC); actives raise or lower the signal
Outline: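 VCAM-1 ELISA read 24 h after chemical dosing of HUVEC in the BioMAP 4H system, with gain or loss of signal fitted relative to DMSO. Parallel SRB staining (560 nm) checked overt cytotoxicity.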

[13] = read-out: Interferon-gamma inducible Protein 10 (IP10), CXCL10 (gene 3627); experiment: BSK_BE3C_IP10: BioMAP Diversity Plus: BE3C Assay for Interferon-gamma inducible Protein 10 (IP10) Biomarker Activity (AID 2283034); conditions: primary human bronchial epithelial cells; actives raise or lower the signal
Outline: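 IP-10 quantified by ELISA in human primary bronchial epithelial cell cultures at 24 hours post-dosing. Gain or loss of signal fitted relative to DMSO; parallel SRB staining assessed overt cytotoxicity.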

[14] = read-out: Monokine induced gamma interferon (MIG), CXCL9 (gene 4283); experiment: BSK_BE3C_MIG: BioMAP Diversity Plus: BE3C Assay for Monokine induced gamma interferon (MIG) Biomarker Activity (AID 2283035); conditions: primary human bronchial epithelial cells; actives raise or lower the signal
Outline: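 hu bronchial epithelial 1° cells, 24 h cpd; MIG by ELISA; bidirectional fit, DMSO = baseline.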

[15] = read-out: Transforming growth factor beta 1 (TGFb1), TGFB1 (gene 7040); experiment: BSK_BE3C_TGFb1: BioMAP Diversity Plus: BE3C Assay for Transforming growth factor beta 1 (TGFb1) Biomarker Activity (AID 2283036); conditions: primary human bronchial epithelial cells; actives raise or lower the signal
Outline: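 ELISA readout of TGF-b1 from human lung bronchial epithelial primary cells, taken 24 h post-treatment. Gain or loss of signal fitted relative to DMSO baseline, with parallel SRB staining for overt cytotoxicity.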

[16] = read-out: Plasminogen activator inhibitor-1 (PAI1), SERPINE1 (gene 5054); experiment: BSK_BE3C_PAI1: BioMAP Diversity Plus: BE3C Assay for Plasminogen activator inhibitor-1 (PAI1) Biomarker Activity (AID 2283037); conditions: primary human bronchial epithelial cells; actives raise or lower the signal
Outline: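 PAI-1 was measured by ELISA in human primary bronchial epithelial cultures 24 h after chemical dosing, with cytotoxicity checked by SRB total-protein staining in parallel cultures. Activity was fitted in both directions relative to DMSO.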

[17] = read-out: urokinase plasminogen activator (uPA), PLAU (gene 5328); experiment: BSK_BE3C_uPA: BioMAP Diversity Plus: BE3C Assay for urokinase plasminogen activator (uPA) Biomarker Activity (AID 2283038); conditions: primary human bronchial epithelial cells; actives raise or lower the signal
Outline: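 Bronchial epithelial cells (human, primary); chemical 24 h; uPA by ELISA; bidirectional fit vs DMSO. SRB (0.1%, after 10% TCA fixation, 560 nm) in parallel cultures for cytotoxicity.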

[18] = read-out: Urokinase-type plasminogen activator receptor (uPAR), PLAUR (gene 5329); experiment: BSK_BE3C_uPAR: BioMAP Diversity Plus: BE3C Assay for Urokinase-type plasminogen activator receptor (uPAR) Biomarker Activity (AID 2283039); conditions: primary human bronchial epithelial cells; actives raise or lower the signal
Outline: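 uPAR levels were measured by ELISA after 24 h compound treatment of primary human bronchial epithelial cells, fitted in both directions relative to DMSO. Parallel SRB staining served as the cytotoxicity read-out.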

[19] = read-out: Interleukin-6 (IL6), IL6 (gene 3569); experiment: BSK_CASM3C_IL6: BioMAP Diversity Plus: CASM3C Assay for Interleukin-6 (IL6) Biomarker Activity for (AID 2283040); conditions: primary human coronary artery smooth muscle cells; actives raise or lower the signal
[20] = target: human Vitamin D Receptor (VDR), VDR (gene 7421) (UniProt P11473); experiment: ATG_VDR_TRANS: Attagene TRANS-FACTORIAL HepG2 Assay for human Vitamin D Receptor (VDR) (AID 2283022; active = hit-call score of the fitted dose curve at least 0.9, where 1 is the maximum)
Sequence of human Vitamin D Receptor (VDR), VDR (gene 7421) (P11473 whole entry, looked up, the tested form may be a part): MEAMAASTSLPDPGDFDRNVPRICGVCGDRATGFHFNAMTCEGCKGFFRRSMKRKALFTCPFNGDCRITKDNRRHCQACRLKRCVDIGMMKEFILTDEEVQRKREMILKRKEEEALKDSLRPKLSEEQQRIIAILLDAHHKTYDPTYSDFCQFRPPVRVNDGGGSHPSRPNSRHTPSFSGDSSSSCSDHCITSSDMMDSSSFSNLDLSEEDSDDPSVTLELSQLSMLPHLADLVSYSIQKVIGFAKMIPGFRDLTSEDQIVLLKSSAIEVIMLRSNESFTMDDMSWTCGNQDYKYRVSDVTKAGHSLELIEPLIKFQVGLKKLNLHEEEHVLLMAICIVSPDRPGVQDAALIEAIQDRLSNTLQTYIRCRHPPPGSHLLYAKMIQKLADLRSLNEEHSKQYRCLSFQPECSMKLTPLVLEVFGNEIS
Outline: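 Steps: transfect HepG2 with GAL4-UAS-driven reporter constructs; dose compounds 24 h; isolate RNA, reverse-transcribe, PCR-amplify with 6-FAM-labelled primer extension and HpaI digestion; quantify fragments by capillary electrophoresis relative to DMSO.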

Measured: AC50

O=Cc1ccccc1C=O
not listed: [19] | [20]
inactive: all other assays above

O=C(O)CC(O)(CC(=O)O)C(=O)O
not listed: [20]
inactive: all other assays above

CN(C)C(=O)NC1(c2ccccc2)CCN(CC[C@@]2(c3ccc(F)c(F)c3)CN(C(=O)c3ccccc3)CCO2)CC1
not listed: [2] | [8]
inactive: all other assays above

CC(=O)OCC(COC(C)=O)OC(C)=O
not listed: [2] | [16]
inactive: all other assays above

CCC(C)N(C)C(=O)c1cc2ccccc2c(-c2ccccc2Cl)n1 (stereo unspecified)
not listed: [2] | [8]
inactive: all other assays above

COC(=O)CCCC(=O)OC
not listed: [2] | [16]
inactive: all other assays above

O=C(NS(=O)(=O)/C=C/c1cccs1)c1ccc(F)cc1Br
active: [3] 1.31 µM | [13] 32.6 µM
not listed: [2] | [8] | [16]
inactive: all other assays above

Cc1cn([C@H]2C=C[C@@H](CO)O2)c(=O)[nH]c1=O
not listed: [2] | [16]
inactive: all other assays above

CCCCCCC(C=O)=Cc1ccccc1
active: [1] 36.3 µM | [4] 37.5 µM | [5] 31.1 µM | [6] 31.8 µM | [12] 33.5 µM
not listed: [2] | [8]
inactive: all other assays above

CN(C)CCCN1c2ccccc2Sc2ccc(Cl)cc21
active: [1] 32.2 µM | [3] 32.9 µM | [5] 35.9 µM | [6] 26 µM | [7] 39 µM | [9] 12.2 µM | [12] 17.8 µM | [13] 30.5 µM | [14] 38.4 µM | [15] 32.1 µM | [16] 31.9 µM | [17] 36.4 µM | [18] 29.4 µM
inactive: [20] | [8] | [10] | [19]

O=[Si]=O
not listed: [10] | [16] | [20]
inactive: all other assays above

O=NO
not listed: [2]
inactive: all other assays above

CC(=O)S[C@H](C(=O)N[C@H]1Cc2ccccc2[C@H]2CCC[C@@H](C(=O)O)N2C1=O)C(C)C
not listed: [16] | [20]
inactive: all other assays above

Cc1cc(SC2=C(O)C[C@@](CCc3ccc(N)cc3)(C(C)C)OC2=O)c(C(C)(C)C)cc1CO
not listed: [2] | [8]
inactive: all other assays above
